# Values joined by “and” are separate entries in the source; they are usually repeats but may differ in a detail not shown here. Identical values can stand only once. Some structures have more than one record in an assay (separate samples or runs), and their calls can disagree. Active and inactive are the calls of the source. The calls were made as follows: active = hit-call score of the fitted dose curve at least 0.9, where 1 is the maximum; inactive = score below 0.9.
# Legend:
# [1] = read-out: Interleukin 17F (IL17F), IL17F (gene 112744); assay: BSK_BT_xIL17F: BioMAP Diversity Plus: BT Assay for Interleukin 17F (IL17F) Biomarker Activity (AID 2284243); conditions: primary human B cells with PBMC
# How it was run: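 B cell/PBMC co-culture (human primary), 24 h compound exposure; sIL-17F by Luminex xMAP; gain-of-signal fit vs DMSO baseline.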
# [2] = read-out: Actin alpha 1 (ACTA1), ACTA1 (gene 58); assay: BSK_MyoF_ACTA1: BioMAP Diversity Plus: MyoF Assay for Actin alpha 1 (ACTA1) Biomarker Activity (AID 2284244); conditions: primary human lung fibroblasts
# How it was run: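 MyoF fibroblast system (human lung); a-SMA quantified via ELISA at 24 h; DMSO-normalised, gain-of-signal endpoint.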
# [3] = read-out: Interleukin 2 (IL2), IL2 (gene 3558); assay: BSK_BT_xIL2: BioMAP Diversity Plus: BT Assay for Interleukin 2 (IL2) Biomarker Activity (AID 2284245); conditions: primary human B cells with PBMC
# How it was run: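 Co-cultures of primary human B cells and PBMC are treated with chemical and sampled at 24 h. IL-2 secretion is quantified by Luminex xMAP, with DMSO-treated wells as baseline.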
# [4] = read-out: Basic fibroblast growth factor (bFGF), FGF2 (gene 2247); assay: BSK_MyoF_bFGF: BioMAP Diversity Plus: MyoF Assay for Basic fibroblast growth factor (bFGF) Biomarker Activity (AID 2284246); conditions: primary human lung fibroblasts
# How it was run: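 Fibroblasts from human lung, 24 h dosing. bFGF by ELISA; gain of signal over DMSO.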
# [5] = read-out: Collagen IV, COL4A1 (gene 1282); assay: BSK_MyoF_CollagenIV: BioMAP Diversity Plus: MyoF Assay for Collagen IV Biomarker Activity (AID 2284247); conditions: primary human lung fibroblasts
# How it was run: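 Lung fibroblasts (human primary) treated with chemicals were assayed after 24 h for Collagen IV using an ELISA, with DMSO serving as negative control and baseline for a positive-direction fit.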
# [6] = read-out: Monokine induced gamma interferon (MIG), CXCL9 (gene 4283); assay: BSK_KF3CT_MIG: BioMAP Diversity Plus: KF3CT Assay for Monokine induced gamma interferon (MIG) Biomarker Activity (AID 2284248); conditions: primary human keratinocytes with fibroblasts
# How it was run: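 Human keratinocyte plus foreskin fibroblast primary co-culture dosed with test chemical for 24 h; MIG level measured by ELISA and fitted in the positive direction against DMSO as baseline.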
# [7] = read-out: Vascular cell adhesion molecule 1 (VCAM1), VCAM1 (gene 7412); assay: BSK_BF4T_VCAM1: BioMAP Diversity Plus: BF4T Assay for Vascular cell adhesion molecule 1 (VCAM1) Biomarker Activity (AID 2284249); conditions: primary human bronchial epithelial cells with fibroblasts
# How it was run: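 Cell-surface VCAM-1 quantified by ELISA after 24 h chemical exposure of human bronchial epithelial/dermal fibroblast co-cultures, with SRB staining in parallel wells for cytotoxicity; DMSO baseline, positive-direction fitting.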
smiles,measurement,setting,value
CCCCCCCOC(=O)c1ccccc1C(=O)OCCCCCCC,AC50,[1],12.2 µM (active)
same,outcome,[2],inactive
same,AC50,[3],17.5 µM (active)
same,outcome,[4],inactive
same,outcome,[5],inactive
O=C(O)C(F)(F)C(F)(F)C(F)(F)C(F)(F)C(F)(F)C(F)(F)C(F)(F)C(F)(F)C(F)(F)C(F)F,outcome,[1],inactive
same,AC50,[2],38.1 µM (active) and 36.2 µM (active)
same,outcome,[3],inactive
same,outcome,[4],inactive
same,AC50,[5],8.18 µM (active) and 8.12 µM (active)
same,AC50,[6],49.3 µM (active) and 48 µM (active)
same,AC50,[7],7.76 µM (active)
same,outcome,[7],inactive
O=C(Cl)C(F)(F)C(F)(F)C(F)(F)C(F)(F)C(F)(F)C(F)(F)C(F)(F)C(F)(F)F,outcome,[1],inactive
same,AC50,[2],23.6 µM (active) and 43.7 µM (active) and 30 µM (active)
same,outcome,[3],inactive
same,outcome,[4],inactive
same,AC50,[5],18.7 µM (active) and 20.4 µM (active) and 21.3 µM (active)
same,outcome,[6],inactive
same,AC50,[7],38.9 µM (active) and 47.4 µM (active) and 45.5 µM (active)
O=S(=O)(OCCOC(F)(F)F)C(F)(F)F,outcome,[1],inactive
same,outcome,[2],inactive
same,outcome,[3],inactive
same,outcome,[4],inactive
same,outcome,[5],inactive
same,outcome,[6],inactive
same,outcome,[7],inactive
FC(F)(I)C(F)(F)C(F)(F)C(F)(F)I,AC50,[1],30 µM (active) and 47.7 µM (active) and 43.1 µM (active)
same,AC50,[2],48.6 µM (active) and 49 µM (active) and 34.3 µM (active)
same,AC50,[3],54.7 µM (active) and 47.8 µM (active) and 43.6 µM (active)
same,AC50,[4],51.4 µM (active) and 45.9 µM (active)
same,AC50,[5],50.6 µM (active) and 50.7 µM (active) and 51.6 µM (active)
same,AC50,[6],58.1 µM (active) and 47.2 µM (active) and 51.6 µM (active)
same,AC50,[7],41.5 µM (active) and 47 µM (active) and 30 µM (active)
O=C(O)C(F)(F)C(F)(F)F,outcome,[1],inactive
same,outcome,[2],inactive
same,outcome,[3],inactive
same,outcome,[4],inactive
same,outcome,[5],inactive
same,outcome,[6],inactive
same,outcome,[7],inactive
C=CC(F)(F)C(F)(F)C(F)(F)C(F)(F)C(F)(F)C(F)(F)C(F)(F)C(F)(F)F,outcome,[1],inactive
same,outcome,[2],inactive
same,outcome,[3],inactive
same,outcome,[4],inactive
same,outcome,[5],inactive
same,outcome,[6],inactive
same,outcome,[7],inactive
FC(F)(F)C(F)(F)CNCC(F)(F)C(F)(F)F,outcome,[1],inactive
same,outcome,[2],inactive
same,outcome,[3],inactive
same,outcome,[4],inactive
same,outcome,[5],inactive
same,outcome,[6],inactive
same,outcome,[7],inactive
FC(F)(F)C(F)(F)C(F)(F)N(C(F)(F)C(F)(F)C(F)(F)F)C(F)(F)C(F)(F)C(F)(F)F,outcome,[1],inactive
same,outcome,[2],inactive
same,outcome,[3],inactive
same,outcome,[4],inactive
same,outcome,[5],inactive
same,outcome,[6],inactive
same,outcome,[7],inactive
FC(F)(F)C(F)(F)C(F)(F)C(F)(F)C(F)(F)CCI,outcome,[1],inactive
same,outcome,[2],inactive
same,outcome,[3],inactive
same,outcome,[4],inactive
same,outcome,[5],inactive
same,outcome,[6],inactive
same,outcome,[7],inactive
C=CC(=O)OCC(F)(F)C(F)(F)C(F)(F)C(F)(F)C(F)(F)C(F)(F)C(F)(F)F,AC50,[1],6.72 µM (active) and 18.4 µM (active)
same,outcome,[2],inactive
same,outcome,[3],inactive
same,outcome,[4],inactive
same,outcome,[5],inactive
same,outcome,[6],inactive
same,outcome,[7],inactive
CCCCC(CC)COP(=O)(O)OCC(CC)CCCC (stereo unspecified),outcome,[6],inactive
CCCCCCCCC(F)(F)C(F)(F)C(F)(F)C(F)(F)C(F)(F)C(F)(F)F,outcome,[1],inactive
same,outcome,[2],inactive
same,outcome,[3],inactive
same,outcome,[4],inactive
same,outcome,[5],inactive
same,outcome,[6],inactive
same,outcome,[7],inactive
C=CC(F)(F)C(F)(F)C(F)(F)C(F)(F)C(F)(F)C(F)(F)C(F)(F)C(F)(F)C=C,outcome,[1],inactive
same,outcome,[2],inactive
same,outcome,[3],inactive
same,outcome,[4],inactive
same,outcome,[5],inactive
same,outcome,[6],inactive
same,outcome,[7],inactive
O=S(=O)(OCC(F)F)C(F)(F)F,outcome,[1],inactive
same,outcome,[2],inactive
same,outcome,[3],inactive
same,outcome,[4],inactive
same,outcome,[5],inactive
same,outcome,[6],inactive
same,outcome,[7],inactive
OCC(F)(F)C(F)(F)C(F)(F)C(F)(F)C(F)(F)C(F)(F)F,AC50,[1],43.8 µM (active) and 40.2 µM (active)
same,outcome,[2],inactive
same,outcome,[3],inactive
same,outcome,[4],inactive
same,outcome,[5],inactive
same,outcome,[6],inactive
same,outcome,[7],inactive
C=C(C)C(=O)OCC(F)(F)C(F)(F)C(F)(F)C(F)(F)C(F)(F)C(F)(F)C(F)(F)F,outcome,[1],inactive
same,outcome,[2],inactive
same,outcome,[3],inactive
same,outcome,[4],inactive
same,outcome,[5],inactive
same,outcome,[6],inactive
same,outcome,[7],inactive
NC(=O)C(F)(F)C(F)(F)C(F)(F)C(F)(F)F,outcome,[1],inactive
same,outcome,[2],inactive
same,outcome,[3],inactive
same,outcome,[4],inactive
same,outcome,[5],inactive
same,outcome,[6],inactive
same,outcome,[7],inactive
FC(F)(Br)C(F)(F)C(F)(F)C(F)(F)C(F)(F)C(F)(F)Br,outcome,[1],inactive
same,outcome,[2],inactive
same,outcome,[3],inactive
same,outcome,[4],inactive
same,outcome,[5],inactive
same,outcome,[6],inactive
same,outcome,[7],inactive
O=S(=O)(O)C(F)(F)C(F)(F)C(F)(F)C(F)(F)C(F)(F)C(F)(F)C(F)(F)F,outcome,[1],inactive
same,outcome,[2],inactive
same,outcome,[3],inactive
same,outcome,[4],inactive
same,outcome,[5],inactive
same,outcome,[6],inactive
same,outcome,[7],inactive
O=C(O)C=C(C(F)(F)F)C(F)(F)F,AC50,[1],10.4 µM (active) and 8.84 µM (active)
same,outcome,[2],inactive
same,AC50,[3],10.1 µM (active) and 5.58 µM (active)
same,outcome,[4],inactive
same,outcome,[5],inactive
same,outcome,[6],inactive
same,outcome,[7],inactive
O=C(O)C(F)(F)C(F)(F)C(F)(F)C(F)(F)C(F)(F)C(F)(F)C(F)(F)C(F)(F)C(F)(F)C(F)(F)C(F)(F)C(F)(F)C(F)(F)F,outcome,[1],inactive
same,outcome,[2],inactive
same,outcome,[3],inactive
same,outcome,[4],inactive
same,outcome,[5],inactive
same,outcome,[6],inactive
same,outcome,[7],inactive
OCC(F)(F)C(F)(F)C(F)(F)C(F)(F)C(F)(F)C(F)F,outcome,[1],inactive
same,outcome,[2],inactive
same,outcome,[3],inactive
same,outcome,[4],inactive
same,outcome,[5],inactive
same,outcome,[6],inactive
same,outcome,[7],inactive
FC(F)(F)C(F)(F)C(F)(F)C(F)(F)C(F)(F)C(F)(F)C(F)(F)I,outcome,[1],inactive
same,AC50,[2],3.33 µM (active)
same,outcome,[3],inactive
same,outcome,[4],inactive
same,AC50,[5],4.81 µM (active) and 1.16 µM (active)
same,outcome,[6],inactive
same,outcome,[7],inactive
CCCCCCOC(=O)c1ccccc1O,outcome,[6],inactive
O=C(O)C(F)(F)C(F)(F)C(F)F,outcome,[1],inactive
same,outcome,[2],inactive
same,outcome,[3],inactive
same,outcome,[4],inactive
same,outcome,[5],inactive
same,outcome,[6],inactive
same,outcome,[7],inactive
C=C(C)C(=O)OCCC(F)(F)C(F)(F)C(F)(F)C(F)(F)C(F)(C(F)(F)F)C(F)(F)F,outcome,[1],inactive
same,outcome,[2],inactive
same,outcome,[3],inactive
same,outcome,[4],inactive
same,outcome,[5],inactive
same,outcome,[6],inactive
same,outcome,[7],inactive
FC1CC(F)(F)C(F)(F)C1(F)F (stereo unspecified),outcome,[1],inactive
same,outcome,[2],inactive
same,outcome,[3],inactive
same,outcome,[4],inactive
same,outcome,[5],inactive
same,outcome,[6],inactive
same,outcome,[7],inactive
Cc1ccc(S(=O)(=O)OCC(F)(F)C(F)(F)C(F)(F)C(F)(F)C(F)(F)C(F)F)cc1,outcome,[1],inactive
same,outcome,[2],inactive
same,outcome,[3],inactive
same,outcome,[4],inactive
same,outcome,[5],inactive
same,outcome,[6],inactive
same,outcome,[7],inactive
CCO[Si](CCC(F)(F)C(F)(F)C(F)(F)C(F)(F)C(F)(F)C(F)(F)F)(OCC)OCC,outcome,[1],inactive
same,outcome,[2],inactive
same,outcome,[3],inactive
same,outcome,[4],inactive
same,outcome,[5],inactive
same,outcome,[6],inactive
same,outcome,[7],inactive
O=C(O)C(F)(OC(F)(F)C(F)(OC(F)(F)C(F)(F)C(F)(F)F)C(F)(F)F)C(F)(F)F (stereo unspecified),outcome,[1],inactive
same,outcome,[2],inactive
same,outcome,[3],inactive
same,outcome,[4],inactive
same,outcome,[5],inactive
same,outcome,[6],inactive
same,outcome,[7],inactive
O=C(O)C(F)(OC(F)(F)C(F)(OC(F)(F)C(F)(OC(F)(F)C(F)(F)C(F)(F)F)C(F)(F)F)C(F)(F)F)C(F)(F)F (stereo unspecified),outcome,[1],inactive
same,outcome,[2],inactive
same,outcome,[3],inactive
same,outcome,[4],inactive
same,outcome,[5],inactive
same,outcome,[6],inactive
same,outcome,[7],inactive
FC(F)(F)C(F)(F)C(F)(F)C(F)(F)C(F)(F)C(F)(F)C(F)(F)Br,outcome,[1],inactive
same,outcome,[2],inactive
same,outcome,[3],inactive
same,outcome,[4],inactive
same,outcome,[5],inactive
same,outcome,[6],inactive
same,outcome,[7],inactive
FC(F)(F)C(F)(F)C(F)(F)C(F)(F)C(F)(F)C(F)(F)CCS,outcome,[1],inactive
same,outcome,[2],inactive
same,outcome,[3],inactive
same,outcome,[4],inactive
same,outcome,[5],inactive
same,outcome,[6],inactive
same,outcome,[7],inactive
COC(=O)CCC(F)(F)C(F)(F)C(F)(F)C(F)(F)F,outcome,[1],inactive
same,outcome,[2],inactive
same,outcome,[3],inactive
same,outcome,[4],inactive
same,outcome,[5],inactive
same,outcome,[6],inactive
same,outcome,[7],inactive
O=C(O)C(F)(F)C(F)(F)C(F)(F)C(F)(F)F,outcome,[1],inactive
same,outcome,[2],inactive
same,outcome,[3],inactive
same,outcome,[4],inactive
same,outcome,[5],inactive
same,outcome,[6],inactive
same,outcome,[7],inactive
OCCCC(F)(F)C(F)(F)C(F)(F)F,outcome,[1],inactive
same,outcome,[2],inactive
same,outcome,[3],inactive
same,outcome,[4],inactive
same,outcome,[5],inactive
same,outcome,[6],inactive
same,outcome,[7],inactive

# Reference: PubChem BioAssay (EPA / NIEHS)
